These results are taken from PubChem BioAssay (Tox21).

Test [1] in a line: qHTS assay for small molecules that induce genotoxicity in human embryonic kidney cells expressing luciferase-tagged ATAD5 (AID 651632). Also: nearly all actives have a fitted effect of over 15% in size. The essentials: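 HEK293T cells carrying a luciferase reporter tagged to ATAD5 were exposed to compound or DMSO vehicle for 16 hr at 37C, 5% CO2. Amplite was added, and after 30 min at room temperature luciferase activity was read as a marker of ATAD5 induction.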
For orientation: qHTS replaces the single test concentration by a dilution series.

A short description of test [2]: qHTS assay for small molecules that induce genotoxicity in human embryonic kidney cells expressing luciferase-tagged ATAD5 - cell viability (AID 651634; calls by dose curve; also: nearly all actives have a fitted effect of over 25% in size; also: potency is read from the fitted curve at half-maximal effect). An outline of the steps:
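HEK293T cells expressing luciferase-tagged ATAD5 were exposed to compound or DMSO for 15.5 hr at 37C, 5% CO2. Viability was then read as live-cell protease activity by CellTiter-Fluor fluorescence after 30 min at 37C.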

Test [3] in a line: qHTS assay for small molecule disruptors of the mitochondrial membrane potential - cell viability (AID 720634; calls by dose curve;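 also: human HepG2 liver cancer cells; series mostly up to about 83 µM; nearly all actives have a fitted effect of over 20% in size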). An outline of the steps: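 HepG2 cells seeded overnight at 37 C, then exposed to compound or DMSO for 1 hr at 37 C, 5% CO2. m-MPI dye added, then CellTiter-Glo for 30 min at room temperature; viability read as ATP luminescence.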
A short description of test [4]: qHTS assay for small molecule disruptors of the mitochondrial membrane potential (AID 720635). The essentials:
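HepG2 cells (2,000/well) attached overnight at 37C, then took compound for 1 hr at 37C, 5% CO2. Mito-MPS dye was added for 30 min; fluorescence was read at 490/535 nm (monomers) and 540/590 nm (aggregates).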

Test [5] is described as follows: qHTS assay to test for compound auto fluorescence at 590 nm (red) in HepG2 cells (AID 720674). Also: potency is read from the fitted curve at half-maximal effect. The essentials:
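Rose Bengal sodium served as the red fluorophore standard. HepG2 monolayers (overnight attachment, MEM with 10% FBS) were exposed to test compounds for 1 hr at 37 C and read at Ex 540/Em 590 nm.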

Test [6] in a line: qHTS assay to test for compound auto fluorescence at 535 nm (green) in HepG2 cells (AID 720675).
Test [7] in a line: qHTS assay to test for compound auto fluorescence at 460 nm (blue) in HEK293 cells (AID 720678). The essentials:
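HEK293 cells (2,000/well, medium with 10% dialyzed FBS) attached 4-5 hr, then exposed to compound overnight at 37C, 5% CO2. Blue fluorescence read at 405/460 nm, with triamterene as reference fluorophore.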

Test [8] is described as follows: qHTS assay to test for compound auto fluorescence at 590 nm (red) in HEK293 cells (AID 720679). Also: potency is read from the fitted curve at half-maximal effect. An outline of the steps: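 HEK293 cells (2,000/well, 10% dialyzed FBS) attached 4-5 hr, then dosed with compound or DMSO and incubated overnight at 37C, 5% CO2. Red fluorescence read at 540/590 nm, Rose Bengal sodium as reference fluorophore.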
The nature of test [9]: qHTS assay for small molecule agonists of the p53 signaling pathway - cell viability (AID 651633; calls by dose curve; also: nearly all actives have a fitted effect of over 30% in size; also: potency is read from the fitted curve at half-maximal effect). The essentials: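 p53RE-bla cells, seeded at 4,000 per well and rested 5 h at 37 C/5% CO2, received compounds in DMSO for 16 h at 37 C. CellTiter-Glo was then added, and luminescence was read after 30 min at room temperature to gauge cytotoxicity.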

Results filed as inconclusive are left out. The source made the active and inactive calls. Unless noted, calls follow the shape of the dose curve; as a rule, active = well fitted curve in the direction sought with a large enough effect in the repeat runs; inconclusive = weak or mixed curves; inactive = no such curve, though single readings can be large; an effect the other way counts as inactive or inconclusive.
Tags tell the direction and shape of the fitted curve or compound fluorescence and quenching.

Turning to `COc1ccc(C2NC(=S)N3C(c4ccc(OC)c(OC)c4)NC(=S)N23)cc1OC` (stereo unspecified), the Potency entry in [1], in test [2], in [3], in test [4], in test [5] and in test [6] was “inactive” each time. The Potency result in test [7] and in test [8] was “inactive” throughout.

For the molecule `CN1CCN(C(c2ccccc2)c2ccc(Cl)cc2)CC1` (stereo unspecified), the Potency entry in [1], in test [9], in test [3], in [5], in [6] and in test [7] was “inactive” each time. Besides, in test [8], the Potency result is “inactive”.

Turning to `OCC(S)CS` (stereo unspecified), the Potency entry in [1], in test [3], in test [5], in test [6], in test [7] and in [8] was “inactive” in each case. Also, in [9], the Potency was 26.6 µM (active).

As to `O=C1NCCN1c1ncc([N+](=O)[O-])s1`, the Potency entry in test [1], in test [2], in [3], in test [5], in test [6] and in test [7] was “inactive” throughout. In test [8], the Potency entry was “inactive”.

In the case of `OC1OC[C@@H](O)[C@H](O)[C@@H]1O` (stereo partly specified), the Potency result in test [1], in test [9], in [3], in test [5], in test [6] and in test [7] was “inactive” in each case. In [8], the Potency entry is “inactive”.

For the molecule `Cc1cc(O)c2c(c1)O[C@@]1(C)CC[C@H]3C(C)(C)CCCC34CO[C@@H]2[C@H]41` (stereo partly specified), the Potency result in test [1], in test [5], in test [6], in test [7] and in [8] was “inactive” throughout. The Potency in test [9] is 26.6 µM (active).

Consider `CCCCC/C=C\CCC(=O)N[C@H]1[C@H](Oc2c3cc4cc2Oc2ccc(cc2Cl)[C@@H](O[C@@H]2O[C@H](CO)[C@@H](O)[C@H](O)[C@H]2NC(C)=O)[C@@H]2NC(=O)[C@H](NC(=O)[C@@H]4NC(=O)[C@H]4NC(=O)[C@@H](Cc5ccc(c(Cl)c5)O3)NC(=O)[C@H](N)c3ccc(O)c(c3)Oc3cc(O)cc4c3)c3ccc(O)c(c3)-c3c(O[C@H]4O[C@H](CO)[C@@H](O)[C@H](O)[C@@H]4O)cc(O)cc3[C@@H](C(=O)O)NC2=O)O[C@H](CO)[C@@H](O)[C@@H]1O`, for which the Potency entry in test [1], in test [9], in [5], in test [6], in test [7] and in [8] was “inactive” throughout.

As to `CN[C@@H]1[C@@H](O)[C@@H](O[C@@H]2[C@@H](O)[C@H](OC3OC(CN)=CCC3N)[C@@H](N)C[C@H]2N)OC[C@]1(C)O` (stereo partly specified), the Potency entry in [1], in test [2], in [3], in test [4], in test [5] and in test [6] was “inactive” throughout. Further, the Potency result in test [7] and in [8] was “inactive” each time.

As to `C=C1C(=C/C=C2\CCC[C@]3(C)[C@@H]([C@H](C)/C=C/[C@H](C)C(C)C)CC[C@@H]23)C[C@@H](O)C[C@@H]1O`, the Potency entry in test [1], in test [2], in test [3], in test [5], in test [6] and in [7] was “inactive” in each case. The Potency result in test [8] was “inactive”.

Take `CCCc1nc(C(C)(C)O)c(C(=O)OCc2oc(=O)oc2C)n1Cc1ccc(-c2ccccc2-c2nn[nH]n2)cc1`: the Potency entry in test [1], in [9], in test [4], in test [5], in [6] and in test [7] was “inactive” in each case. For the same molecule, the Potency result in [8] is “inactive”.

With `O=C(O)c1c(Cl)c(Cl)c(Cl)c(Cl)c1-c1c2cc(I)c(=O)c(I)c-2oc2c(I)c(O)c(I)cc12`, the Potency result in test [1], in test [3], in test [6] and in test [7] was “inactive” throughout. The Potency in [2] is 26.6 µM (active); in test [5] it was 11.2 µM (active); in test [8], 11.2 µM [fluorescent] (active).

Regarding `CS(=O)(=O)OCC(O)C(O)COS(C)(=O)=O` (stereo unspecified), the Potency result in [1], in test [9], in [3], in test [5], in [6] and in test [7] was “inactive” each time. Further, the Potency entry in test [8] is “inactive”.

As for `CCCC1([C@H](O)C/C=C/[C@H]2[C@H](O)CC(=O)[C@@H]2CCCCCCC(=O)OC)CCC1`, the Potency result in test [1], in test [5], in [6], in test [7] and in test [8] was “inactive” each time. Besides, in test [9], the Potency was 29.8 µM (active).

For `C#C[C@]1(OC(C)=O)CC[C@H]2[C@@H]3CCC4=CC(=O)CC[C@@H]4[C@H]3CC[C@@]21C`, the Potency result in test [1], in test [9], in test [3], in test [5], in [6] and in [7] was “inactive” throughout. For the same molecule, the Potency result in [8] was “inactive”.

Consider `CCC(=O)NCCC1CCc2ccc3c(c21)CCO3` (stereo unspecified), for which the Potency result in test [1], in [2], in [3], in [5], in test [6] and in test [7] was “inactive” in each case. For the same molecule, the Potency result in [8] is “inactive”.

On to `O=C(/C=C/c1cccc(F)c1)NC1CC1`, for which the Potency entry in test [9], in [2], in test [3], in test [4], in [5] and in [6] was “inactive” each time. Also, the Potency entry in test [7] and in test [8] was “inactive” each time.

Take `CCCCC[C@H](O)/C=C/[C@H]1[C@H](O)CC(=O)[C@@H]1CCCCCCC(=O)O`: the Potency entry in test [1], in test [2], in [5], in test [6], in test [7] and in test [8] was “inactive” each time.

In the case of `CCC(=O)Oc1ccc2c(c1)CC[C@@H]1[C@@H]2CC[C@]2(C)[C@@H](OC(=O)CC)CC[C@@H]12`, the Potency result in test [1], in test [2], in test [3], in test [5], in [6] and in test [7] was “inactive” each time. The Potency entry in test [8] was “inactive”.

With `CC(C)[C@@H](C)/C=C/[C@@H](C)[C@H]1CC[C@H]2/C(=C/C=C3\C[C@@H](O)CC[C@@H]3C)CCC[C@]12C`, the Potency entry in test [1], in test [3], in test [5], in [6], in test [7] and in test [8] was “inactive” in each case.
